Assay results from ChEMBL document CHEMBL1157539, “Thousands of chemical starting points for antimalarial lead identification” (Nature, 2010).

Legend:
Assay type in all cases: functional
[1] = test system: Plasmodium falciparum; experiment: GSK_TCMDC: Inhibition of Plasmodium falciparum 3D7 in whole red blood cells, using parasite LDH activity as an index of growth. Test compounds present at 2uM
[2] = test system: Plasmodium falciparum; experiment: GSK_TCMDC: Inhibition of Plasmodium falciparum Dd2 in whole red blood cells, using parasite LDH activity as an index of growth. Test compounds present at 2uM
[3] = test system: HepG2; experiment: GSK_TCMDC: Percent inhibition of human HepG2 cell line. Test compounds present at 10uM.

Compound	Inhibition [1]	Inhibition [2]	Inhibition [3]
COc1cc2ccccc2cc1CCNCCCCNCCc1cc2ccccc2cc1OC.CS(=O)(=O)O	99%	38%	100%
COc1ccc(-c2cc3ncnc(N4CCN(CCN5CCCC5)CC4)c3s2)cc1	98%	90%	22%
CCN(CCCN1CCCCC1)c1nccc(Nc2ccc(Cl)cc2)n1	89%	63%	19%
CCOC(=O)N1CCN(CCCNc2c3ccc(Cl)cc3nc3ccc(OC)cc23)CC1	100%	100%	52%
O=C(NCCSCc1c(F)cccc1Cl)c1cnc2c(c1)nc(-c1c[nH]c(-c3ccccc3)n1)n2CCc1c[nH]cn1	93%	45%	10%
Oc1cc(NC[C@H]2CCC[C@@H]2NCc2cc(Br)cc(Br)c2)nc2ccccc12	100%	45%	21%
CC(C)C[C@@H](NC(=O)NC1CCC(CCN2C3CCC2CC(OC(=O)C(CO)c2ccccc2)C3)CC1)C(O)(c1ccccc1)c1ccccc1 (some centres undefined)	95%	71%	21%
C=Cc1ccccc1C1(O)CCN(CCCCNC(=O)c2ccc(-c3ccc(C#N)cc3)cc2)CC1	88%	64%	27%
CNC(=O)c1cnc(Nc2ccc(N3CCN(C)CC3)c(C)c2)nc1NC.Cl	97%	38%	19%
COc1ccc2nccc(NC(=O)C3CCC(NCc4cnc(SC)c([N+](=O)[O-])c4)CC3)c2n1.Cl (centres undefined)	89%	44%	8%
O=C(c1cccc(-c2noc(C(F)(F)F)n2)c1)N1CCN(c2ccncc2)CC1	90%	56%	14%
O=C(NC1CCN(CCCc2ccccc2)CC1)c1ccc(-c2cccc(C(F)(F)F)c2)s1.O=C(O)C(F)(F)F	95%	47%	93%
NC(=O)c1ccccc1Nc1nc(Nc2ccc(N3CCOCC3)cc2)ncc1[N+](=O)[O-].O=C(O)C(F)(F)F	98%	96%	53%
Cc1cc(C)n(Cc2ccc(C(=O)NCC3CCCCC3)cc2)n1	95%	1%	0%
O=C(Cc1ccc[n+]([O-])c1)Nc1cccc(-c2cccc(-c3nc4cc(C(F)(F)F)ccc4[nH]3)c2)c1	92%	99%	41%
O=C(Nc1ccc([N+](=O)[O-])cc1)Nc1nc2ccc(Cl)cc2s1	92%	33%	63%
COc1cccc(CN2CCCN(Cc3cccc(NC(=O)c4ccc(Cl)c(Cl)c4)c3)CC2)c1.O=C(O)C(F)(F)F	89%	11%	26%
COc1nc2c(CCN3CC[C@H](NCc4cc(C#N)c5c(c4)CCO5)[C@H](O)C3)ccnc2cc1F	99%	71%	31%
COc1cc(-c2nc(-c3ccc([N+](=O)[O-])cc3)c(-c3ccccc3)[nH]2)cc(OC)c1O	98%	56%	7%
Cc1cccc2nc(-c3cccc(-c4cccc(NC(=O)Nc5cccc(C#N)c5)c4)c3)[nH]c12	100%	99%	22%
Cc1ccc(NC(=O)c2ccc3ncccc3c2)cc1OC1CCN(Cc2ccco2)C1.O=C(O)C(F)(F)F (centres undefined)	86%	42%	9%
Cc1cccc2nc(-c3ccc(-c4cccc(CNCCc5ccncc5)c4)cc3)[nH]c12.O=C(O)C(F)(F)F	100%	95%	28%
CCCCN(CCCC)CCCCCCNc1c2ccccc2nc2ccccc12.Cl	95%	87%	49%
CCCCCCc1cc(Oc2c(I)cc(C[C@H](N)C(=O)O)cc2I)ccc1O	97%	0%	0%
Cc1ccc(CNC(=O)[C@H](Cc2ccccc2)Nc2cc(C)nc(NCc3ccccc3C)n2)cc1.O=C(O)C(F)(F)F	97%	50%	23%
CCCNCc1ccc(-c2ccc(CN(Cc3cnc(C)cn3)C(=O)/C=C/c3ccccc3C)cc2)nc1.O=C(O)C(F)(F)F	95%	15%	7%
CCc1c(CCNCCCCCCNCc2ccc3c(c2CC)OCO3)ccc(OC)c1OC.Cl	100%	19%	38%
Cl.O=C(c1ccc(-c2ccc(Cl)cc2)o1)N1CCc2cc3nccc(N4CCN5CCC[C@H]5C4)c3cc21	100%	86%	1%
